DAX1 inh-1 – DAX1 (NR0B1) inhibitors, primary screen, cell-based, HEK293, Gal4-DAX1, luciferase luminescence | AID 504766, 2011 | inhibition, % at 6.75 µM | HEK293 Gal4-DAX1 luciferase reporter | hit rate 0.99% among 340,000;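 active = inhibition above the mean over all tested compounds plus 3 SD, cut at about 4.2% in these data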;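 note: 0% = DAX1-transfected cells with DMSO and 100% = empty-vector control cells with DMSO; inhibition shows as a rise in luminescence from relieved DAX1 repression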
Target sequence (P51843 207-470 limits assumed): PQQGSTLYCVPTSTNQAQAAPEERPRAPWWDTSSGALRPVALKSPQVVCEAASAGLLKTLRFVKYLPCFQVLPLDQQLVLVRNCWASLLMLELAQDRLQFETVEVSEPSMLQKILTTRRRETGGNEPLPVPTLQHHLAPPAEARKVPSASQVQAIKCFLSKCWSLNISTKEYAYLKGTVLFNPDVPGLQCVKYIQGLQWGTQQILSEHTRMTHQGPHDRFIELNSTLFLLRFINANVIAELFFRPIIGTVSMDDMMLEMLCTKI
hcDAF-12 act – H. contortus DAF-12 nuclear receptor activators, primary screen, cell-based, luminescence, HEK293, lit1-tk-luc reporter; HEK293 hcDAF-12 lit1-tk-luc reporter; 0% DMSO, 100% Δ7-dafachronic acid; activation, % at 6.8 µM; hit rate 1.4% among 370,000; AID 652067, 2013;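 active = activation above the mean of all tested compounds plus 3 SD, cut at about 5.5% in these data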;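 note: 100% = response to 3 µM Δ7-dafachronic acid high control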
ssDAF-12 act – S. stercoralis DAF-12 nuclear receptor activators, primary screen, cell-based, luminescence, HEK293, GRIP1 co-expression, lit1-tk-luc. HEK293 ssDAF-12/GRIP1 lit1-tk-luc reporter; % of 3 µM dafachronic acid response. hit rate 1% among 370,000. AID 652126, 2013. activation, % at 6.8 µM. Nuclear hormone receptor DAF-12 (Strongyloides stercoralis);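 active = activation above the mean over all tested compounds plus 3 SD, cut at about 0.9% in these data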;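 note: 0% = DMSO-only wells and 100% = 3 µM delta7-dafachronic acid wells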
AHR activator – AHR activators, primary screen, cell-based, luminescence, luciferase reporter, human; hit rate 2.5% among 320,000; Aryl hydrocarbon receptor (Homo sapiens), P35869; AID 2796, 2010; activation, % at 5 µM; AHR-responsive luciferase reporter cells; in the data active = activation above about 47%;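 note: 0% = vehicle wells and 100% = reference agonist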
hgDAF12 agonist – H. glycines DAF-12 receptor agonists, primary screen, cell-based, luminescence, HEK293, GAL4 fusion, UAS-luciferase; Nuclear hormone receptor DAF-12 (Heterodera glycines), GAL4 fusion; HEK293 GAL4-hgDAF12 UAS-luciferase reporter, agonist luminescence; normalized to butyrate control; activation, % at 6.8 µM; hit rate 1.8% among 370,000;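 active = activation above a cutoff set at the mean of all screened compounds plus 3 SD, cut at about 10% in these data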;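 note: 0% = DMSO wells and 100% = sodium butyrate wells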
DAX1 inh-2 – DAX1 (NR0B1) inhibitors on StAR promoter, primary screen, cell-based, luminescence, SF-1 (NR5A1), full-length DAX-1. hit rate 1.1% among 370,000. inhibition, % at 6.8 µM. HEK293T StAR-luciferase reporter, SF-1/DAX-1 repression relief;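 active = inhibition above the mean over all tested compounds plus 3 SD, cut at about 3.6% in these data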;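 note: 0% = DAX-1 cells with DMSO and 100% = cells lacking DAX-1 with DMSO; higher inhibition means more luminescence from relief of DAX-1 repression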
* hit, by the source's call. Only some compounds are listed: those with a hit (about 5.7% of all), similar ones and a draw of the others.

What do the screens show for `COc1cccc(NC(=S)NNC(=O)c2ccccc2OC(F)F)c1`?
DAX1 inh-1: -1.0; hcDAF-12 act: -0.4; ssDAF-12 act: -1.6; AHR activator: 3.1; hgDAF12 agonist: 2.6; DAX1 inh-2: 0.1

How did CN1/C(=C\C=O)C(C)(C)c2ccccc21 do in these assays?
DAX1 inh-1: -0.6; hcDAF-12 act: -0.7; ssDAF-12 act: -1.9; AHR activator: 63.9*; hgDAF12 agonist: -1.8; DAX1 inh-2: 0.1

What do the screens show for `CC(=O)c1sc(Nc2ccccn2)nc1C`?
DAX1 inh-1: 0.8; hcDAF-12 act: -0.3; ssDAF-12 act: -1.0; AHR activator: 60.6*; hgDAF12 agonist: 1.5; DAX1 inh-2: 0.1

What do the screens show for `O=C(N/N=C/c1cccc2ccccc12)c1cccnc1`?
DAX1 inh-1: 3.3; hcDAF-12 act: -0.3; ssDAF-12 act: -1.0; AHR activator: 53.5*; hgDAF12 agonist: 4.5; DAX1 inh-2: 0.3

Results for COc1ccccc1/C=C/C(=O)NCCc1ccccn1 ?
DAX1 inh-1: 1.0; hcDAF-12 act: 0.4; ssDAF-12 act: -0.7; AHR activator: 63.3*; hgDAF12 agonist: 9.2; DAX1 inh-2: 2.0

How did CC12COC3(C(=O)N4CCN(c5ccccn5)CC4)CC1CCC32C (configuration not stated) do in these assays?
DAX1 inh-1: 0.1; hcDAF-12 act: 0.3; ssDAF-12 act: -0.9; AHR activator: 4.6; hgDAF12 agonist: 0.9; DAX1 inh-2: 0.5

What do the screens show for `CCC(=O)c1cn(CC(=O)Nc2ccccc2Cl)c2ccccc12`?
DAX1 inh-1: 0.0; hcDAF-12 act: -0.6; ssDAF-12 act: -0.6; AHR activator: 8.4; hgDAF12 agonist: 0.3; DAX1 inh-2: -0.4

Results for c1ccc2oc(-c3ccn[nH]3)cc2c1 ?
DAX1 inh-1: 5.9*; hcDAF-12 act: 4.5; ssDAF-12 act: -0.7; AHR activator: 1.8; hgDAF12 agonist: 5.7; DAX1 inh-2: 1.5

How did COc1ccc(-c2nnc(SCC(=O)NC3CCCC3)n2C)cc1 do in these assays?
DAX1 inh-1: -0.5; hcDAF-12 act: -0.6; ssDAF-12 act: -0.6; AHR activator: -1.1; hgDAF12 agonist: -0.4; DAX1 inh-2: -0.4

Results for Cc1nnc(SC(C)C(=O)Nc2ccc3ccccc3c2)[nH]c1=O (configuration not stated) ?
DAX1 inh-1: 2.1; hcDAF-12 act: 5.5; ssDAF-12 act: 1.3*; AHR activator: 12.7; hgDAF12 agonist: 4.2; DAX1 inh-2: 0.1

What do the screens show for `CC(C)CCn1cnc2c([nH]c3cccc(Cl)c32)c1=O`?
DAX1 inh-1: -0.1; hcDAF-12 act: 0.5; ssDAF-12 act: -1.1; AHR activator: 59.9*; hgDAF12 agonist: -1.3; DAX1 inh-2: -0.4

What do the screens show for `c1ccc2oc(-c3[nH]ncc3CN3CCSCC3)cc2c1`?
DAX1 inh-1: 2.5; hcDAF-12 act: -1.1; ssDAF-12 act: -1.9; AHR activator: 8.1; hgDAF12 agonist: -1.8; DAX1 inh-2: 0.4

Results for O=C(Cc1ccc(F)cc1)N1CCC(N2CCC(C(=O)N3CCOCC3)CC2)CC1 ?
DAX1 inh-1: 0.8; hcDAF-12 act: 0.2; ssDAF-12 act: -1.3; AHR activator: 0.5; hgDAF12 agonist: 1.9; DAX1 inh-2: -0.4

What do the screens show for `COc1ccc(/C(C)=N/Nc2ccc(C(=O)O)cc2)c(OC)c1`?
DAX1 inh-1: -0.8; hcDAF-12 act: 2.7; ssDAF-12 act: -0.4; AHR activator: -1.0; hgDAF12 agonist: 3.9; DAX1 inh-2: 2.2

How did O=C(CNS(=O)(=O)c1ccc([N+](=O)[O-])cc1)N/N=C/c1ccc(O)cc1O do in these assays?
DAX1 inh-1: 1.1; hcDAF-12 act: -0.7; ssDAF-12 act: -0.8; AHR activator: 5.0; hgDAF12 agonist: -5.0; DAX1 inh-2: -0.6

What do the screens show for `CCCCNC(=O)c1ccc2nc(CC)c(N(CCC(C)C)CCN(C)C)n2c1`?
hcDAF-12 act: -1.6; ssDAF-12 act: -1.3; hgDAF12 agonist: -0.7; DAX1 inh-2: 0.1

How did Cc1c(NC(=O)c2cccc(NC(=O)COc3ccc(C#N)cc3)c2)c(=O)n(-c2ccccc2)n1C do in these assays?
DAX1 inh-1: -1.0; hcDAF-12 act: -0.6; ssDAF-12 act: -1.1; hgDAF12 agonist: 0.6; DAX1 inh-2: -1.3

What do the screens show for `CCc1ccc(Nc2nnc(SCC(=O)N(C)C3CCS(=O)(=O)C3)s2)cc1` (configuration not stated)?
DAX1 inh-1: 1.3; hcDAF-12 act: 1.5; ssDAF-12 act: 0.2; AHR activator: 12.9; hgDAF12 agonist: 12.2*; DAX1 inh-2: 1.5

How did CSc1ccc(C2Nc3cccc4cccc(c34)N2)cc1 do in these assays?
DAX1 inh-1: -0.5; hcDAF-12 act: 5.7*; ssDAF-12 act: 0.5; AHR activator: 30.9; hgDAF12 agonist: 0.3; DAX1 inh-2: -0.1

How did CCOC(=O)CN=C(NS(=O)(=O)c1ccc(Cl)cc1)c1ccccc1 do in these assays?
DAX1 inh-1: 1.3; hcDAF-12 act: -1.6; ssDAF-12 act: -0.9; AHR activator: 1.9; hgDAF12 agonist: -0.5; DAX1 inh-2: -0.5

Results for O=C(NCc1ccccc1)[C@H]1CCCN1C(=O)[C@H]1CCCN1C(=O)c1ccc(F)c(F)c1 ?
hcDAF-12 act: -2.1; ssDAF-12 act: 0.3; hgDAF12 agonist: 0.8; DAX1 inh-2: 0.1

What do the screens show for `COc1cc(O)c(C(CCN2CCCCC2)c2ccc3c(c2)OCO3)c(OC)c1` (configuration not stated)?
DAX1 inh-1: 4.3*; hcDAF-12 act: 1.4; ssDAF-12 act: -1.3; AHR activator: -0.3; hgDAF12 agonist: 1.5; DAX1 inh-2: 1.6

Results for COc1ccc2c(c1)nc(-c1cccc(Br)c1)c(=O)n2C(c1ccccn1)c1nc2ccccc2[nH]1 (configuration not stated) ?
hcDAF-12 act: 4.5; ssDAF-12 act: 0.9*; hgDAF12 agonist: 8.8; DAX1 inh-2: 2.0

What do the screens show for `COc1cc(OC)cc(C(=O)N2CCN(c3ccc(N4CCOCC4)nn3)CC2)c1`?
DAX1 inh-1: 0.4; hcDAF-12 act: -0.4; ssDAF-12 act: -0.2; AHR activator: 4.0; hgDAF12 agonist: 0.4; DAX1 inh-2: 0.0

Screening results: PubChem, The Scripps Research Institute Molecular Screening Center
